Assay outcomes from PubChem.
Rows were chosen to be rich in hits. Some 4.7% of all compounds tested hit in one or more screens of this group.
D1 ag = Allosteric Agonists of the Human D1 Dopamine Receptor: qHTS. activation, % at 2 µM. 360,000 tested, 1% active. HEK293 T-REx D1 cells, calcium flux, agonist mode. AID 504660, 2011. D(1A) dopamine receptor (Homo sapiens), P21728; in the data active = activation above about 30%
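Agonism was scored from calcium flux recorded over 180 s (1 read/s) after pintool compound addition, following a 10-cycle baseline. Cells were inducible force-coupled HEK293 TREx D1, plated overnight at 30 C and loaded with no-wash calcium dye.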
TRHR enhancer-1 = qHTS for Small Molecule Agonists and Allosteric Enhancers of Human TRH Receptor: Primary Screen for Enhancers | Thyrotropin-releasing hormone receptor (Homo sapiens), P34981 | TRHR cells, fluo-8 calcium fluorescence, EC20 TRH enhancement | enhancement, % at 2 µM | 360,000 tested, 0.66% active; in the data active = enhancement above about 30%
Target sequence (P34981 whole entry, looked up): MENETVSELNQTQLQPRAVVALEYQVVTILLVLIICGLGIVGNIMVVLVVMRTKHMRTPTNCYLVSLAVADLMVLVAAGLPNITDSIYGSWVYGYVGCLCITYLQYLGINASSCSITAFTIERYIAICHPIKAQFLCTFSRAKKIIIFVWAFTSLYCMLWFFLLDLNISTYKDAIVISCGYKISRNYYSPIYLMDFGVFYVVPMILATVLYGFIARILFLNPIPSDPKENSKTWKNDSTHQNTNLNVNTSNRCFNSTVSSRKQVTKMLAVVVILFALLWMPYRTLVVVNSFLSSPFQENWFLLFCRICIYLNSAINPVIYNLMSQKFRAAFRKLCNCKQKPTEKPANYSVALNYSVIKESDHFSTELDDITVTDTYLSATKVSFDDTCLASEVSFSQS
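TRHR-expressing cells loaded with fluo-8 calcium dye were read kinetically (ex 480/em 530) during compound addition, then stimulated with an EC20 of TRH (10 nM final). Enhancement of the Gq-mediated intracellular calcium response was scored.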
D1 antag = Antagonist of Human D 1 Dopamine Receptor: qHTS; 360,000 tested, 3.2% active; HEK293 TREx D1 cells, calcium flux, dopamine EC80; hits give low values; activity change, negative = inhibition, % at 10 µM; AID 504652, 2011; D(1A) dopamine receptor (Homo sapiens), P21728; in the data active = activity change below about -30%
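Kinetic fluorescence of a calcium dye serves as the read-out. D1-expressing Hek293 Trex cells, induced overnight at 30 C, are exposed to compound for 180 s before an EC80 dopamine addition, then read 180 s further.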
TRHR agonist-1 = qHTS for Small Molecule Agonists and Allosteric Enhancers of Human TRH Receptor: Primary Screen for Agonists. activation, % at 2 µM. 360,000 tested, 0.18% active. TRHR cells, calcium flux fluo-8, FDSS agonist mode; in the data active = activation above about 30%
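TRHR-expressing cells loaded with fluo-8 calcium dye; 23 nL library compound pin-transferred, kinetic FDSS fluorescence (Ex 480/Em 530) recorded about 180 s for agonist-induced calcium release, before a 10 nM TRH EC20 addition for potentiator mode.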
D1 potentiator = Potentiators of Human D1 Dopamine Receptor: qHTS | D(1A) dopamine receptor (Homo sapiens), P21728 | HEK293 TREx D1 cells, calcium flux, dopamine EC20 potentiation | potentiation, % at 10 µM | 360,000 tested, 0.036% active; in the data active = potentiation above about 30%
TRHR enhancer-2 = qHTS for Small Molecule Agonists and Allosteric Enhancers of Human TRH Receptor: Confirmation Screen for Enhancers | shares compounds with TRHR enhancer-1 | TRH receptor cell assay, enhancer confirmation qHTS | activity change, negative = inhibition, % at 46.1 µM | 970 tested, under 10 active;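 also: compound effect scored on response to added TRH at EC20 of 10 nM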
TRHR agonist-2 = qHTS for Small Molecule Agonists and Allosteric Enhancers of Human TRH Receptor: Confirmation Screen for Agonists; shares compounds with TRHR enhancer-1; TRHR-expressing cells, agonist activation read-out; Potency, µM (titrated, usually from 46.1 µM), actives largely listed as activators; 970 tested, 8% active; AID 493078, 2011; also: nearly all actives have a fitted effect of over 75% in size
Each line names hits and unclear results; the compound was inactive in the other large screens (follow-up assays come after a bar, where shown). Unless noted, calls follow the shape of the dose curve; as a rule, active = well fitted curve in the direction sought with a large enough effect; inconclusive = small, poorly fitted or top-dose-only effect, or another doubt; inactive = no such curve, though single readings can be large; an effect the other way counts as inactive or inconclusive.

COc1ccc(C(=O)N[C@H](C(=O)NCc2ccco2)C(C)C)cc1	none
Cc1nn(CC(=O)NCCN2CCCCCC2)c(=O)c2nn(-c3ccccc3)c(C)c12	none
COc1ccc(S(=O)(=O)NCC(c2ccco2)N2CCN(c3ccc(F)cc3)CC2)cc1C (stereo not drawn)	none (no result: D1 antag)
O=C(NC(=S)Nc1ccccc1Br)C1CCC1	TRHR enhancer-1 62 | TRHR enhancer-2 inactive | TRHR agonist-2 inactive
CCc1ccc(NS(=O)(=O)c2cc(OC)ccc2OC)cc1	none
COc1ccc(C(=O)c2sc3nc(-c4ccccc4)ccc3c2N)cc1OC	D1 ag 57.4, TRHR agonist-1 44.2 | TRHR enhancer-2 inactive | TRHR agonist-2 inconclusive
Cc1[nH]n(-c2ccccc2)c(=O)c1C=NC1CCCCC1	TRHR enhancer-1 43.9 | TRHR enhancer-2 inactive | TRHR agonist-2 inactive
Cc1ccc(C)c(C2=CSC3=NCCN23)c1	TRHR enhancer-1 68 | TRHR enhancer-2 inactive | TRHR agonist-2 inactive
COc1ccccc1/C=C1\C(=O)Nc2ccccc21	TRHR enhancer-1 41.4 | TRHR enhancer-2 inactive | TRHR agonist-2 inactive
CN(N)c1nc(C(F)(F)F)nc2ccccc12	none
O=C(NCCOc1ccccc1)C1CCC(=O)N(C2CCCCCC2)C1 (stereo not drawn)	TRHR enhancer-1 57.7 | TRHR enhancer-2 inactive | TRHR agonist-2 inactive
Cc1nc(C)n(CC(O)COc2ccc3cc(Br)ccc3c2)n1 (stereo not drawn)	D1 ag 47, TRHR enhancer-1 44, D1 antag -32 | TRHR enhancer-2 inconclusive | TRHR agonist-2 inactive
CC1(C)CC(=O)C(C=Nc2ccc(C(=O)c3ccccc3)cc2N=CC2=C(O)CC(C)(C)CC2=O)=C(O)C1	D1 ag 86.2 | TRHR enhancer-2 inactive | TRHR agonist-2 inactive
COc1cc(Cl)c(C)cc1N1C(=O)CN(Cc2ccccc2)C1=S	TRHR agonist-1 90.6 | TRHR enhancer-2 inactive | TRHR agonist-2 inactive
O=C(CCC1N=C2c3ccccc3N=C(SCc3cccc(Cl)c3)N2C1=O)NCc1ccco1 (stereo not drawn)	TRHR enhancer-1 49.5 | TRHR enhancer-2 inactive | TRHR agonist-2 inconclusive
S=C(Nc1ccc(Br)cc1)N1CCCC1	TRHR enhancer-1 41 | TRHR enhancer-2 inactive | TRHR agonist-2 inactive
C[n+]1cn(CC(O)COCc2ccccc2)c2ccccc21 (stereo not drawn)	TRHR enhancer-1 52.6 | TRHR enhancer-2 inactive | TRHR agonist-2 inactive
COc1ccc(C(=O)NC(C(=O)NCc2ccccc2OC)C(C)C)cc1 (stereo not drawn)	none
Nn1c(N2CCCCC2)nc2ccccc21	TRHR enhancer-1 71.1 | TRHR enhancer-2 inactive | TRHR agonist-2 inactive
COc1ccc2nc(-c3ccccn3)[nH]c2c1	TRHR enhancer-1 45.7 | TRHR enhancer-2 inactive | TRHR agonist-2 inactive
CCCc1cc(=O)oc2c(C)c(OCC(=O)NCCN3CCOCC3)ccc12	TRHR enhancer-1 54 | TRHR enhancer-2 inactive | TRHR agonist-2 inactive
COc1ccc(N/N=C(\C#N)C(N)=O)cc1	TRHR enhancer-1 45 | TRHR enhancer-2 inactive | TRHR agonist-2 inactive
CCOC(=O)N1CCC(Nc2c(NCCCN(CC)CC)c(=O)c2=O)CC1	none (no result: D1 potentiator)
O=C(CSc1c2c(nc3ccc(Cl)cc13)CCCC2)N1CCN(c2cccc(Cl)c2)CC1	none
O=C(COc1ccc(Cl)cc1)OCc1cc(=O)n2nc(-c3cccs3)sc2n1	none
COc1ccc(C(=O)Nc2ccccc2C(=O)NC(C(=O)NCc2ccco2)C(C)C)cc1 (stereo not drawn)	TRHR enhancer-1 48.2 | TRHR enhancer-2 inactive | TRHR agonist-2 inactive
CSc1ccc(CNC(=O)c2cc3c(=O)n(Cc4ccco4)ccc3nc2C)cc1	none
Cc1cc([N+](=O)[O-])ccc1NC(=O)c1ccco1	TRHR enhancer-1 46.0 | TRHR enhancer-2 inactive | TRHR agonist-2 inactive
O=C(Cc1nnc(-c2nc3ccccc3[nH]2)o1)Nc1cc(C(F)(F)F)ccc1Cl	none
COc1ccc(N(CC(=O)NN=C2CCN(C)CC2)S(=O)(=O)c2ccccc2)c(OC)c1	TRHR enhancer-1 41 | TRHR enhancer-2 inactive | TRHR agonist-2 inactive
CCCC(CCC)C(=O)Nc1cccc(-c2cn3c(n2)SCC3)c1	none
COc1ccc(CNC(=O)Nc2ccc3c(c2)N(C)C(=O)c2ccccc2S3)cc1	none
